# Shown are actives, neighbours in structure and some others; about 11% of the full set was active somewhere.
# NS1 function inh: blocks influenza NS1 protein function; Potency, µM (doses to about 46.1 µM); 270,000 tested, 0.4% active; AID 2326; calls by dose curve; further: actives are rising curves; nearly all actives have a fitted effect of over 50% in size
#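 Read-out: OD600 growth recovery of NS1-expressing budding yeast. Cells grown overnight at 30C in -URA glucose medium, washed, resuspended and diluted 1:100 in 2% galactose assay medium, pH 6.0. Same strain lacking NS1 served as positive control.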
# AMA1-RON2 inh: AMA1-RON2 (P. falciparum) interaction inhibition | AlphaScreen AMA1-biotinylated RON2 peptide binding | Potency, µM (titrated, usually from 58.2 µM), most hits filed as inhibitors | 360,000 tested, 0.2% active; further: nearly all actives have a fitted effect of over 45% in size
#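 AMA1 (3D7) with his tag at 25 nM final met compounds first, then biotinylated RON2 peptide at 25 nM; detection used donor plus acceptor beads, 10 µg/mL apiece, read by AlphaScreen after 30 min at room temperature.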
# Pf growth 96h: P. falciparum growth inhibition at 96 hours; P. falciparum luciferase reporter growth, 96 h; Potency, µM (highest dose often 28.7 µM), most hits filed as inhibitors; 320,000 tested, 6.9% active
#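 Two-generation exposure (96 h) targets delayed-death phenotype. Reporter parasites carrying integrated firefly luciferase, in red cells at 2% hematocrit and 0.05% parasitemia final, kept at 37 C, 5% CO2; luminescence loss indicates inhibition.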
# Pf growth 48h: inhibits P. falciparum growth in the first generation, 48 h | Potency, µM (highest dose often 28.7 µM), most hits filed as inhibitors | 310,000 tested, 5.9% active | AID 504832 | P. falciparum luciferase growth in erythrocytes, 48 h
#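 In quantitative HTS format, infected erythrocytes bearing luciferase-reporter parasites were treated for a single generation at 37 C. Luminescence after adding detection reagent served as the growth measure.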
# Sm TGR block: S. mansoni TGR enzyme inhibition; AID 485364; Potency, µM (doses to about 114 µM), usual class: inhibitors; purified TGR, DTNB reduction, TNB absorbance 405 nm; 360,000 tested, 3% active; Q962Y6; further: nearly all actives have a fitted effect of over 60% in size
#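 Kinetic colorimetric format: TGR-catalysed, NADPH-driven DTNB reduction monitored via TNB absorbance. Enzyme dispensed at 20 nM; compound exposure 15 min at room temperature before reaction start.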
# Numbers stand for hits; . = inactive; ? = inconclusive; / = no result given. Unless noted, the call rests on the fitted dose curve; in most records, active means well fitted curve in the direction sought with a large enough effect; inconclusive means small, poorly fitted or top-dose-only effect, or another doubt; inactive means no such curve, though single readings can be large; an effect the other way counts as inactive or inconclusive.
SMILES,NS1 function inh,AMA1-RON2 inh,Pf growth 96h,Pf growth 48h,Sm TGR block
CC(Oc1ccc(Cl)cc1Cl)C(=O)NNC(=O)c1cccnc1 (stereo not given),.,.,.,.,.
CCN1C(=O)/C(=C/c2ccc(N3CCCC3)cc2)NC1=S,?,?,8.3µM,.,.
Cc1cc(N2CCN(C(=O)c3ccco3)CC2)n2nc(-c3cccc(Cl)c3)cc2n1,.,.,.,9.3µM,.
COc1ccc(C(=O)c2oc3ccccc3c2NC(=O)c2nc(SC)ncc2Cl)cc1Cl,/,/,/,/,.
O=C(CN1C(=O)C2C3C=CC(C3)C2C1=O)NCCN1CCCc2ccccc21 (stereo not given),?,.,.,/,50µM
Clc1cccc(N2CCN(c3nc4ccccc4n4cnnc34)CC2)c1,/,/,/,/,.
COc1ccc(NC(=O)C2CC(c3ccc(OC)c(OC)c3)=NO2)cc1OC (stereo not given),.,.,13.1µM,.,.
CCS(=O)(=O)N1CCC(C(=O)Nc2cc(Cl)ccc2O)CC1,.,.,.,.,.
COCc1cc(C)nc(SCC(=O)NCc2ccco2)c1C#N,.,.,9.3µM,.,.
COc1ccccc1C1CCN(C(=O)c2ccco2)CC1,.,.,.,.,.
O=C(NC1CC2CCCC(C1)N2CC(=O)N1CCCc2ccccc21)C1CCCCC1 (stereo not given),.,.,15µM,.,.
COCCCNc1c2c(nc3nnnn13)CCCC2,/,.,?,.,.
CCN(CC)S(=O)(=O)c1ccc2c(c1)N(CC(=O)NCCc1ccc(S(N)(=O)=O)cc1)C(=O)CO2,/,.,.,.,.
CCOc1ccccc1N1CCN(CC(=O)N(C2CCCC2)C2CCS(=O)(=O)C2)CC1 (stereo not given),/,.,.,.,.
CCc1ccc(C2C(C#N)=C(N)C(C#N)(C#N)C3=CCC(C(C)(C)C)CC32)cc1 (stereo not given),.,.,13µM,13µM,?
Cc1ccc(N2C(=O)C3C4C=CC(CNC(=S)N5CCN(c6ccccn6)CC5)(O4)C3C2=O)cc1 (stereo not given),/,.,.,?,2.8µM
Cc1ccc(N(CC(=O)NCc2ccccc2Cl)S(=O)(=O)c2cccs2)cc1,.,.,/,?,.
CCOC(=O)C1CCCN(S(=O)(=O)c2cc(OCC(=O)NC3CCCCC3)c(C)cc2Cl)C1 (stereo not given),.,.,0.465µM,/,.
CCO[C@H]1OC(C(=O)N2CCN(Cc3ccccc3)CC2)=C[C@@H](C)[C@@H]1CCCO,.,.,.,.,.
O=C(NCc1ccc[n+](CCCCS(=O)(=O)[O-])c1)c1ccc(OC(F)F)cc1,/,/,.,.,.
COC(=O)c1ccccc1NC(=O)c1cc(=O)c2ccc(C)c(C)c2o1,/,/,/,/,.
CCOC(=O)c1cccc(Nc2nc(-c3cccnc3)nc3ccccc23)c1,.,.,8.28µM,13.1µM,.
O=C1NCC(COCc2ccco2)O1 (stereo not given),?,.,?,.,45µM
CCOC(=O)C1=C(c2ccccc2)Nc2ncnn2C1c1cc(OC)cc(OC)c1OC (stereo not given),.,?,?,?,.
COC(=O)CN1C(=O)S/C(=C/c2ccc(N3CCCCC3)o2)C1=O,.,.,.,.,7.08µM
SMILES,NS1 function inh,AMA1-RON2 inh,Pf growth 96h,Pf growth 48h,Sm TGR block
C=CCNC(=O)c1ccc(N(Cc2ccc(Cl)cc2)S(C)(=O)=O)cc1,.,.,.,.,.
O=C1C=C(c2cccc(Cl)c2O)C[C@@H](c2ccc(Cl)cc2)C1,/,.,1.47µM,2.94µM,.
Cc1ccc(S(=O)(=O)N2CCCCC2)cc1NC(=O)Cn1c(=O)cnc2ccccc21,.,.,?,.,.
CCc1oc2ccccc2c1C(=O)CCN1CCCCC1,.,.,.,.,7.94µM
Cc1ccc(C(C)C)c(OCC(=O)Nc2ccc(C(=O)OC3CCCCC3)cc2)c1,/,/,/,/,.
CCO[C@@H]1OC(C(=O)N2CCN(Cc3ccc4c(c3)OCO4)CC2)=C[C@H](c2csc3ccccc23)[C@H]1CCCO,.,.,2.08µM,?,.
COc1ccc(OC)c(S(=O)(=O)NCC(c2ccc(N(C)C)cc2)N2CCOCC2)c1 (stereo not given),/,/,/,/,.
Nc1nonc1-n1nnc(C(=O)N/N=C/c2ccncc2)c1-c1ccccc1,.,.,.,.,.
CC(C)N1C(=S)N(Cc2ccco2)C(=O)C1CC(=O)Nc1ccccc1 (stereo not given),/,.,?,1µM,40µM
CCN(CC)C(=O)C1CCN(S(=O)(=O)c2ccc3c(c2)CCCN3C(=O)C2CCC2)CC1,.,.,.,?,.
C/C(=C\c1ccccc1)CN1CCN(Cc2ccc(C)o2)C(CCO)C1 (stereo not given),.,.,2.1µM,?,.
CCN(CC)C(=O)CSc1nc(-c2ccccc2F)nc2c1Cc1c(CO)cnc(C)c1O2,/,/,/,/,.
COc1ccc(NC2=C(NCCO)C(=O)c3ccccc3C2=O)cc1,.,?,?,7.38µM,.
COc1nc(SC)nc(Cl)c1Cc1ccc(OC(C)C)cc1,.,.,1.04µM,.,.
CCOc1ccc(NC(=O)c2cc3cc4ccc(C)cc4nc3o2)cc1,/,/,?,.,.
S=C(NCC1CCCO1)Nc1ccc(Cl)cc1Cl (stereo not given),.,.,?,.,50.1µM
COc1cc(NC(=O)COc2ccc(-n3cnnn3)cc2)cc(OC)c1OC,/,.,/,/,/
C=CCNC(=O)CC1C(=O)NCCN1Cc1c(F)cccc1Cl (stereo not given),.,.,?,.,.
O=C(Nc1ccccc1)Nc1ccc2snnc2c1,.,.,3.29µM,?,.
COC(=O)CC(NC(=O)c1ccco1)c1ccc(C(C)C)cc1 (stereo not given),.,.,/,.,.
COc1ccc(CNC(=O)COC(=O)CNC(=O)c2sc3ccccc3c2Cl)cc1OC,/,.,.,.,.
Cc1ccc(-c2nc3ccsc3c(=O)[nH]2)cc1,.,.,.,2.1µM,.
CCOC(=O)C(CC1=CS(=O)(=O)c2ccc(Cl)cc21)(NC(C)=O)C(=O)OCC,/,.,/,/,/
CCOC(=O)N1CCC(NC(=O)C2CCCCN2S(=O)(=O)c2ccc(F)cc2)CC1 (stereo not given),?,.,1.04µM,/,.
C[C@@H]1CN([C@H](C)CO)C(=O)c2cc(NC(=O)Nc3ccc4c(c3)OCO4)ccc2O[C@H]1CN(C)Cc1ccncc1,/,.,/,/,/
SMILES,NS1 function inh,AMA1-RON2 inh,Pf growth 96h,Pf growth 48h,Sm TGR block
CCOc1ccc(NC(=O)Cn2c(C)cc3ccccc3c2=O)cc1,/,/,/,/,.
O=C(c1cccs1)N1N=C(c2ccccc2)CC1c1ccccc1O (stereo not given),.,.,.,3.3µM,.
CCN(c1ccccc1)S(=O)(=O)c1ccc(C(=O)N(CCCN(C)C)c2nc3c(C)cccc3s2)cc1,.,.,9.3µM,15µM,.
CCOC(=O)c1nnn(-c2nonc2N)c1CSc1ccccc1,.,.,3.3µM,/,.
O=S(=O)(c1cccc(Br)c1)N1CCN(c2ccnc3cc(Cl)ccc23)CC1,.,.,1.85µM,3.7µM,.
CN(CCc1ccccc1)C(=O)c1cc(COc2ccc(F)cc2Cl)on1,.,.,?,.,.
S=C(N/N=C/c1ccccc1Cl)Nc1ccccc1,.,.,?,?,.
CO[C@@H]1[C@@H](OC2OC(C)C(OC3CC(C)(O)C(OC(=O)CC(C)C)C(C)O3)C(N(C)C)C2O)[C@@H](CC=O)C[C@@H](C)C(=O)/C=C\C2O[C@H]2C[C@@H](C)OC(=O)C[C@H]1OC(C)=O (stereo not given in full),/,/,0.757µM,6.75µM,/
CC(=O)c1cc(-c2ccccc2)n(CCC(=O)NC2CCCCC2)c1C,.,.,10µM,.,.

# From PubChem
